# In PubChem BioAssay:
# Activity calls are given as the source filed them.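 The calls were made as follows: active = compounds whose cell count with miR-34 switched on is under 0.7 times the count with it off; inactive = the rest.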
# Experiment: sensitizers of A549 cells to miR-34 induction, primary screen, imaging, A549 dox-inducible miR-34, nuclei and caspase counts (AID 1347080); also: test concentration not given here
# Conditions: A549 miR-34 inducible, Hoechst nuclei count, 48 h
# [1] = stronger effect = lower value, cell number ratio, induced over uninduced
# [2] = measured here: relative caspase fold change +Dox/-Dox
# [3] = measured here: total cells with miR-34 induction, stronger effect = lower value
# [4] = measured here: total cells without miR-34 induction
Compound,fold change [1],fold change [2],cell count [3],cell count [4]
CCCCC/C=C\C=C\C(O)CCCCCCCC(=O)OC[C@@H](COC(=O)CCCCCCC/C=C\C=C\C(O)CCCCC)OC(=O)CCCCCCC/C=C\C=C\C(O)CCCCC (stereo not given in full),1.03 (inactive),1.09,5890,5740
CCCc1oc(CCC(=O)O)c(C(=O)O)c1C,0.885 (inactive),0.896,5170,5840
CCCCCCCCCCCCCCNC(=O)C1CCCCC1,0.905 (inactive),0.661,4920,5430
CCCCCCCCNC(=O)Cc1c(C)n(C(=O)c2ccc(Cl)cc2)c2ccc(OC)cc12,1.03 (inactive),0.978,5650,5490
O=P(O)(O)O[C@H]1[C@@H](O)[C@H](O)[C@@H](OP(=O)(O)O)[C@H](OP(=O)(O)O)[C@H]1O,0.877 (inactive),1.8,5820,6630
FC(F)(F)c1ccc(/C=C/c2cc(Cl)cc(Cl)c2)cc1,1.01 (inactive),0.839,5620,5570
O=S(=O)(NO)c1ccccc1,1.01 (inactive),0.412,5110,5060
CCCCCCCCCCCCCCC(=O)N[C@H]1CCOC1=O,0.982 (inactive),1.59,5560,5660
Cc1c(C(=O)c2ccccc2)c(N)c(-c2ccccc2)n1Cc1ccc(Cl)cc1,0.936 (inactive),1.39,5890,6290
O=C(O)CCC/C=C\C[C@@H]1[C@@H](/C=C/[C@@H](O)COc2ccccc2)[C@H](O)C[C@@H]1O,0.956 (inactive),1.11,6410,6700
CCCC1([C@@H](O)C/C=C/[C@H]2[C@H](O)CC(=O)[C@@H]2CCCCCCC(=O)O)CCC1,0.95 (inactive),1.46,5970,6280
CCCCC[C@H](O)/C=C/[C@@H]1[C@H]2C/C=C\CCCC(=O)O[C@@H]1C[C@@H]2O,0.912 (inactive),0.907,5380,5900
COc1ccc(/C=C/c2cc(O)cc(O)c2)cc1O,0.915 (inactive),0.703,5710,6250
CS(=O)(=O)NC(=O)CCC/C=C\C[C@H]1C(=O)C[C@@H](O)[C@@H]1/C=C/[C@@H](O)COc1ccccc1,0.897 (inactive),1.55,5660,6300
CCCCCCCCCSCCCCCCCC(=O)O,0.943 (inactive),0.653,5310,5640
CCCCN=C(N)NO,1.06 (inactive),1.14,6280,5930
COc1ccc2c(c1)c(CC(=O)NCCc1ccccc1)c(C)n2C(=O)c1ccc(Cl)cc1,1.02 (inactive),0.638,6040,5920
CC(C)OC(=O)CCC/C=C\C[C@@H]1[C@@H](/C=C/[C@H](O)CCc2ccccc2)[C@H](O)C[C@@H]1O,0.945 (inactive),1.74,6060,6410
[O-]/[N+](=N/O[C@@H]1O[C@H](CO)[C@H](O)[C@H](O)[C@H]1O)N1CCCC1,0.904 (inactive),0.427,6560,7260
N[C@@H](CCC(=O)N[C@@H](CSN=O)C(=O)NCC(=O)O)C(=O)O,0.991 (inactive),0.986,5550,5600

Compound,fold change [1],fold change [2],cell count [3],cell count [4]
COC(=O)CCCCCC[C@@H]1[C@@H](CC[C@@H](O)CSc2ccccc2F)[C@H](O)C[C@@H]1O,0.962 (inactive),2.89,5920,6150
CCCCCC(=O)CC[C@H]1[C@H](O)CC(=O)[C@@H]1C/C=C\CCCC(=O)O,0.975 (inactive),1.25,6140,6290
CCCCC[C@@](C)(O)/C=C/[C@H]1C(=O)C[C@H](O)[C@@H]1C/C=C\CCCC(=O)O,0.936 (inactive),1.24,5370,5740
OC1C[C@@H]2[C@@H](CC[C@@H](O)CCc3ccccc3)[C@H](O)C[C@@H]2O1 (stereo not given in full),1.04 (inactive),0.862,6130,5890
CCCCC/C=C\C/C=C\C/C=C\CCCC/C=C\CCC(=O)O,0.938 (inactive),0.754,5780,6170
CCCCC/C=C\C/C=C\C/C=C\C/C=C\CCCCN1C(=O)C=CC1=O,0.86 (inactive),0.663,5540,6440
NC(=O)c1cccc(-c2cccc(OC(=O)NCCCCCCc3ccccc3)c2)c1,0.904 (inactive),0.743,5110,5650
CCCCCCCCCCCCCCCC(=O)N[C@H]1CCOC1=O,0.999 (inactive),1.15,5590,5590
CC(C)=CCC/C(C)=C/CC/C(C)=C/CC[C@]1(C)CCc2cc(O)c(C)c(C)c2O1,0.98 (inactive),0.749,5370,5480
CN(C)c1ccc(C(=O)NCCCCCC(=O)NO)cc1,0.991 (inactive),1.29,5550,5600
CCCCCCCCCCCC(=O)O,1.01 (inactive),1.12,5910,5870
CC(C)[C@H](O)CC[C@@H](C)[C@H]1CC[C@H]2[C@@H]3CC=C4C[C@@H](O)CC[C@]4(C)[C@H]3CC[C@]12C,0.898 (inactive),0.825,5260,5860
CCCCC/C=C\C/C=C\C/C=C\CCCCCCC(=O)OCC,1.05 (inactive),0.794,6480,6160
CCCCC[C@H](O)/C=C/[C@H]1CC[C@@H](O)[C@@H]1C/C=C\CCCC(=O)O,0.973 (inactive),1.34,5950,6110
CC(C)(O)c1ccccc1CC[C@H](SCC1(CC(=O)O)CC1)c1cccc(/C=C/c2ccc3ccc(Cl)cc3n2)c1,1.04 (inactive),0.195,5500,5280
C=CCN(C)CCCCCCOc1ccc(C(=O)c2ccc(Br)cc2)c(F)c1,1.01 (inactive),0.704,5700,5660
CCCCC[C@H](O)/C=C/[C@@H]1[C@@H](C/C=C\CCCC(=O)NCC)[C@@H](O)C[C@H]1O,0.749 (inactive),1.63,5570,7440
O=c1[nH]cc(CO)c(=O)[nH]1,1.01 (inactive),1.05,5770,5720
CCCCC[C@H](O)/C=C/[C@H]1C2CC(CO2)[C@@H]1C/C=C/CCCC(=O)O (stereo not given in full),1 (inactive),1.25,6110,6090
O=C(O)CCC/C=C\C[C@@H]1[C@@H](/C=C/[C@@H](O)Cc2ccccc2)[C@H](O)C[C@@H]1O,0.969 (inactive),1.42,6070,6260

Compound,fold change [1],fold change [2],cell count [3],cell count [4]
COc1ccc(C2=N[C@@H](c3ccc(Cl)cc3)[C@@H](c3ccc(Cl)cc3)N2C(=O)N2CCNC(=O)C2)c(OC(C)C)c1,1.1 (inactive),0.974,4290,3920
O=C1C[C@@H]2[C@@H](/C=C/[C@@H](O)COc3cccc(C(F)(F)F)c3)[C@H](O)C[C@@H]2O1,0.96 (inactive),1.35,5650,5880
CCCC1([C@@H](O)C/C=C/[C@H]2C(O)CC(=O)[C@@H]2CCCCCCC(=O)OC)CCC1 (stereo not given in full),1.02 (inactive),1.54,6030,5910
CCCCC[C@@](C)(O)/C=C/[C@@H]1[C@@H](C/C=C\CCCC(=O)OC)[C@@H](O)C[C@H]1O,0.949 (inactive),1.07,5940,6260
CS(=O)(=O)NC(=O)CCCCCCCCCC=C(Br)Br,0.853 (inactive),1.19,4860,5700
COc1ccc(-c2nc3cc(F)ccc3s2)cc1OC,0.915 (inactive),0.244,4920,5370
CCCCC(C)(O)C/C=C/[C@H]1[C@H](O)CC(=O)[C@H]1CCCCCCC(=O)OC (stereo not given in full),1.02 (inactive),1.88,5420,5290
CCCCC[C@H](O)/C=C/[C@@H]1[C@H](C/C=C\CCCC(=O)O)[C@H](O)C[C@H]1O,0.921 (inactive),1.6,5020,5450
CCCCC/C=C/C=C1/C=CC(=O)[C@@H]1CCCCCCC(=O)O,1.71 (inactive),0.938,5570,3250
O=C(O)CCC/C=C\C[C@@H]1[C@@H](/C=C/[C@@H](O)C2CCCCC2)[C@H](O)C[C@@H]1O,0.938 (inactive),1.34,5910,6300
O=C1C(c2ccccc2)N(c2ccc(Br)cc2)C(=O)N1c1ccc(Br)cc1 (stereo not given),0.936 (inactive),0.667,5960,6370
CCCCCC(=O)/C=C/[C@@H]1[C@@H](CCCCCCC(=O)O)[C@@H](O)C[C@H]1O,1.03 (inactive),1.29,5670,5520
CCCCCCCCCCCCC(=O)N[C@H]1CCOC1=O,0.915 (inactive),1.35,5190,5670
O=C(NCc1ccncc1)C12CC3CC(C1)CC(c1ccc(Cl)cc1)(C3)C2,0.915 (inactive),1.12,4010,4380
OCC(O)[C@@H](O)CO (stereo not given in full),0.92 (inactive),0.896,8910,9680
CCCCC[C@H](O)/C=C/[C@H]1[C@H](O)CC(=O)[C@@H]1C/C=C\CCCC(=O)NC(CO)CO,1.04 (inactive),1.67,6080,5870
CCCCCCOC(=O)[C@@]1(O)CC2OC1(C)n1c3ccccc3c3c4c(c5c6ccccc6n2c5c31)C(=O)NC4 (stereo not given in full),0.758 (inactive),1.42,4880,6430
O=C1OC2(c3ccc(O)cc3Oc3cc(OS(=O)(=O)c4c(F)c(F)c(F)c(F)c4F)ccc32)c2ccccc21 (stereo not given),1.09 (inactive),0.755,6600,6070
CCCCCCCC/C=C/CCCCCCCC(=O)O,1.1 (inactive),0.875,6340,5750
CCOC(=O)c1ccc(N=Nc2ccc(O)c(CC(=O)O)c2)cc1,0.95 (inactive),0.801,6160,6490
